We go through 16 molecules from publication PMC5540273 (PLoS ONE, 2017).

Some test systems named below: CDK8; CDK9; CDKL1; CDKL2; CDKL3; CDKL5; CHEK1; CHEK2; CIT; CLK1.
Conditions in all cases: concentration: 1 μM, replicates: in singlicate; n = 1
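Further: KINOMEscan kinase panel screen.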

With `Cc1ccc(F)c(C(=O)Nc2cccc(-c3nn4ccccc4c3-c3ccnc(Nc4cccc(F)c4)n3)c2)c1F` [GSK361061], the “%Inh” value with CDK8 turned out to be 15%; in the test with CDK9, 0%; with CDKL1 it was 2%; with CDKL2 it was 31%; with CDKL3, 0%; with CDKL5, 5%. The “%Inh” value in the test with CHEK1 was found to be 6%; with CHEK2 it was 0%; in the test with CIT, 9%; with CLK1, 32%.
In the case of `Cl.c1ccc(-c2ccc3c(Nc4ccc5[nH]ncc5c4)ccnc3c2)nc1` [GW440137], the “%Inh” value in the test on CDK8 turned out to be 26%; in the test with CDK9 it was 11%; in the test with CDKL1 it was 7%; in the test with CDKL2, 40%; in the test on CDKL3, 0%; with CDKL5, 0%. Moreover, the “%Inh” value was 0% with CHEK1, 14% with CHEK2, 11% in the test on CIT and 48% in the test with CLK1.
In the case of `CN(C)S(=O)(=O)c1cc(-c2ccc3nccc(-c4cccc(S(N)(=O)=O)c4)c3c2)cnc1N` [GSK1669921], the “%Inh” value with CDK8 was found to be 35%; with CDK9, 0%; in the test on CDKL1, 77%; in the test with CDKL2, 25%; with CDKL3, 0%; with CDKL5, 12%. Moreover, the “%Inh” value is listed as 100% in the test on CHEK1, 0% in the test with CHEK2, 16% in the test with CIT and 57% in the test on CLK1.
In the case of `COC(=O)Nc1nc2cc(Oc3ccc(NC(=O)Nc4cc(C(F)(F)F)ccc4F)cn3)ccc2[nH]1.Cl.Cl` [GW681170], the “%Inh” value with CDK8 stood at 100%; in the test on CDK9, 0%; in the test with CDKL1, 29%; with CDKL2 it was 98.3%; with CDKL3 it was 56%; with CDKL5, 0%. The “%Inh” value is 0% with CHEK1, 24% with CHEK2, 100% in the test with CIT and 42% with CLK1.
`O=C(NC1CCN(c2ccnc(Nc3ccc(F)cc3)n2)C1)c1cc2ccccc2s1` (stereo not shown) [GSK1379716]: the “%Inh” value with CDK8 came to 52%; in the test on CDK9, 6%; in the test with CDKL1, 0%; with CDKL2, 40%; with CDKL3 it was 0%; in the test on CDKL5, 5%. Besides, the “%Inh” value in the test with CHEK1 is given as 0%; in the test on CHEK2, 38%; in the test with CIT, 33%; in the test with CLK1, 29%.
Take `C[C@@H]1CC[C@@H](C(=O)Nc2ccccc2)CN1c1cc(-c2ccc3c(N)n[nH]c3c2)nc(N)n1` [GSK2286062]: the “%Inh” value in the test on CDK8 turned out to be 19%; in the test with CDK9 it was 4%; in the test on CDKL1, 0%; with CDKL2 it was 7%; with CDKL3, 0%; in the test with CDKL5, 0%. Besides, the “%Inh” value with CHEK1 was determined as 0%; in the test on CHEK2, 26%; in the test on CIT, 8%; with CLK1, 14%.
In the case of `Cn1cc(-c2ccc3c(c2)CCN3C(=O)Cc2cccc(Cl)c2)c2c(N)ncnc21` [GSK2606590], the “%Inh” value with CDK8 amounted to 100%; in the test on CDK9, 0%; with CDKL1, 0%; in the test on CDKL2, 42%; in the test with CDKL3, 0%; in the test on CDKL5, 4%. Besides, the “%Inh” value with CHEK1 was 3%; with CHEK2 it was 0%; in the test on CIT, 26%; in the test with CLK1 it was 30%.
For the molecule `CC(=O)Nc1nc2cnc(Nc3cc(NC(=O)c4cccc(C5(C#N)CC5)c4Cl)ccc3C)nc2s1`, the “%Inh” value in the test with CDK8 was 21%; with CDK9, 0%; in the test on CDKL1, 5%; in the test on CDKL2 it was 36%; in the test with CDKL3, 24%; in the test with CDKL5, 0%. Also, the “%Inh” value in the test on CHEK1 is 0%; in the test with CHEK2, 4%; in the test on CIT, 62%; with CLK1, 0%.
As for `COc1cc2c(cc1OCCN1CCNCC1)ncc1c3ccc(C#N)cc3[nH]c21`, the “%Inh” value in the test on CDK8 worked out at 19%; in the test on CDK9 it was 8%; in the test on CDKL1, 19%; in the test with CDKL2, 0%; with CDKL3 it was 10%; with CDKL5, 0%. Besides, the “%Inh” value with CHEK1 was 84%; in the test on CHEK2 it was 46%; in the test on CIT, 98.8%; in the test on CLK1 it was 95.7%.
As to `Cc1cccc(NC(=O)Nc2ccc(Oc3ncnc4ccn(C)c34)cc2)c1`, the “%Inh” value turned out to be 72% in the test with CDK8; 0% in the test on CDK9; 11% in the test with CDKL1; 5% with CDKL2; 0% with CDKL3; 0% in the test with CDKL5. Besides, the “%Inh” value in the test with CHEK1 was determined as 0%; with CHEK2, 0%; with CIT, 0%; with CLK1, 2%.
As for `COc1ccc(Nc2nccc(NCCNC(=O)c3cc4ccccc4s3)n2)cc1` [GSK1379896], the “%Inh” value worked out at 15% in the test with CDK8; 0% in the test with CDK9; 0% with CDKL1; 23% with CDKL2; 0% in the test with CDKL3; 0% in the test on CDKL5. Further, the “%Inh” value in the test with CHEK1 is listed as 0%; in the test with CHEK2, 0%; in the test on CIT, 5%; in the test on CLK1, 20%.
On to `Cn1cc(-c2ccc3c(c2)CCN3C(=O)Cc2cccc(F)c2)c2c(N)ncnc21` [GSK2603358], for which the “%Inh” value was 97.8% with CDK8; 7% in the test on CDK9; 6% in the test with CDKL1; 43% in the test on CDKL2; 0% with CDKL3; 0% with CDKL5. Moreover, the “%Inh” value was found to be 5% in the test with CHEK1, 0% with CHEK2, 20% with CIT and 18% in the test on CLK1.
Consider `COc1cc(Nc2nccc(-c3c(-c4cccc(NC(=O)c5c(F)cccc5F)c4)nn4ccccc34)n2)cc(OC)c1OC` [GSK323521], for which the “%Inh” value in the test with CDK8 was determined as 90%; in the test on CDK9, 0%; in the test on CDKL1, 6%; in the test on CDKL2 it was 0%; in the test with CDKL3, 13%; in the test on CDKL5, 2%. Moreover, the “%Inh” value came out at 30% in the test on CHEK1, 0% in the test with CHEK2, 20% with CIT and 30% with CLK1.
On to `COc1cc(Nc2nccc(N3CCC(NC(=O)c4cc5ccccc5s4)C3)n2)cc(OC)c1OC` (stereo not shown) [GSK1379760], for which the “%Inh” value in the test with CDK8 was 38%; in the test on CDK9 it was 5%; in the test with CDKL1 it was 11%; in the test with CDKL2, 43%; with CDKL3 it was 13%; in the test with CDKL5, 1%. In addition, the “%Inh” value with CHEK1 stood at 0%; in the test on CHEK2, 16%; in the test on CIT it was 0%; with CLK1, 4%.
As for `COCCOCCOc1cc2ncc3c4ccc(C#N)cc4[nH]c3c2cc1OC`, the “%Inh” value in the test with CDK8 is 1%; in the test on CDK9 it was 0%; in the test with CDKL1, 56%; with CDKL2, 7%; in the test on CDKL3 it was 0%; with CDKL5 it was 0%. The “%Inh” value in the test on CHEK1 came out at 55%; with CHEK2, 57%; in the test with CIT, 98.2%; with CLK1, 84%.
`c1ccc(Oc2ccc(Nc3ccnc4cc(-c5ccc(CNCCN6CCOCC6)o5)ccc34)cc2)nc1` [GW567145]: the “%Inh” value in the test with CDK8 amounted to 55%; in the test on CDK9, 0%; with CDKL1, 2%; with CDKL2, 9%; in the test on CDKL3, 0%; with CDKL5, 0%. Moreover, the “%Inh” value with CHEK1 was determined as 0%; with CHEK2, 90.6%; in the test on CIT, 7%; in the test with CLK1 it was 17%.
